Source: PubChem BioAssay (Tox21)
Records with an inconclusive call do not appear. A call without a number means that no potency is given here. Calls of active or inactive are those of the source. Calls follow the shape of the dose curve; as a rule, active = well fitted cell-killing curve with a large enough effect in the repeat runs; inconclusive = weak or mixed curves; inactive = flat fitted curve, though single readings scatter.

Test: qHTS assay to identify small molecule antagonists of the TGF-beta/Smad signaling pathway - cell viability counter screen (AID 1346824); also: nearly all actives have a fitted effect of over 50% in size
Conditions: SBE-bla HEK293T viability, CellTiter-Glo luminescence; series mostly up to 76.8 µM
Excerpt: U.S. Tox21 Program National Center for Advancing Translational Sciences [NCATS] NIH Chemical Genomics Center [NCGC] U.S. Environmental Protection Agency [EPA] National Institutes of Environmental Health Sciences [NIEHS] National Toxicology Program [NTP] U.S. Food and Drug Administration [FDA] Tox21 Assay Overview: Transforming growth factor beta (TGF-beta) superfamily consists of a large number of structurally related dimeric proteins that act as hormones or local mediators in regulating a wide range of biological functions. This superfamily includes TGF-betas themselves, the bone morphogenetic proteins (BMPs) and the activins. These ligands induce oligomerization of serine/threonine receptor kinases and phosphorylate the cytoplasmic signaling molecules of Smad protein family. CellSensor SBE-bla HEK 293T cell line (Life Technologies, Carlsbad, CA), responsive to TGF-beta was used to screen Tox21 10K compound library for identification of agonists/antagonists of the Smad signaling pathway. This cell line contains a beta-lactamase reporter gene under control of the Smad binding element (SBE) stably integrated into HEK 293T cells. Also cytotoxicity of the compounds was tested in parallel by measuring the cell viability using CellTiter-Glo assay system in the same wells.
Tox21 Assay Protocol Summary: SBE-bla HEK 293T cells were dispensed at 4,000/well in 5 uL of assay medium into black wall/clear-bottom 1536-well plates using a Multidrop Combi (ThermoFisher Scientific, Waltham, MA) dispenser. After the assay plates were incubated at 37 C and 5% CO2 for an overnight, 23 nL of compounds dissolved in DMSO, positive controls or DMSO only was transferred to the assay plate by a Pintool station (Kalypsys, San Diego, CA). Compound transfer was followed by the addition of 1 uL of 0.25 ng/mL TGF-beta1 or assay buffer using two separate tips of Flying Reagent Dispenser (FRD, Aurora Discovery, San Diego, CA). The assay plates were incubated at 37 C and 5% CO2 for 5 hr. One uL of LiveBLAzer B/G FRET substrate (Life Technologies) was added using a Flying Reagent Dispenser (FRD, Aurora Discovery, San Diego, CA) and the plates were incubated at room temperature for 2 hr. Fluorescence intensity (405 nm excitation, 460 nm and 530 nm emissions) was measured using an Envision plate reader (PerkinElmer, Shelton, CT). For cytotoxicity read, 4 uL of CellTiter-Glo reagent (Promega Corporation, Madison, WI) was added to each well of the assay plates using FRD. After 30 min incubation at room temperature, the luminescence intensity was measured using ViewLux plate reader (PerkinElmer).

Row | Structure (SMILES) | Potency
1 | O=[N+]([O-])c1ccc([As](=O)(O)O)cc1 | inactive
2 | O=c1[nH]c(=O)[nH]c(=O)[nH]1 | inactive
3 | Nc1c(Cl)c(Cl)nc(C(=O)O)c1Cl | inactive
4 | CNC(=O)Oc1ccccc1OC(C)C | inactive
5 | OC(O)C(Cl)(Cl)Cl | inactive
6 | CCCCCOC(=O)c1ccccc1C(=O)OCCCCC | inactive
7 | CCC[N+](=O)[O-] | inactive
8 | CC(C)(Cl)Cl | inactive
9 | Cn1cc(-c2ccccc2)c(=O)c(-c2cccc(C(F)(F)F)c2)c1 | inactive
10 | C=C(C)CCl | inactive
11 | O=C1CCCN1 | inactive
12 | O=[N+]([O-])c1ccc(Oc2ccc(Cl)cc2Cl)cc1 | inactive
13 | COc1ccc2c3c1O[C@H]1[C@@H](O)C=C[C@H]4[C@@H](C2)N(C)CC[C@@]341 | inactive
14 | O=NN1CCCC1 | inactive
15 | c1ccc(OP(Oc2ccccc2)Oc2ccccc2)cc1 | inactive
16 | Nc1ccc(Cc2ccc(N)cc2)cc1 | inactive
17 | C[C@]12CC[C@H]3[C@@H](CC[C@@]45O[C@@H]4C(O)=C(C#N)C[C@]35C)[C@@H]1CC[C@@H]2O | inactive
18 | Cc1cc(-c2cc(C)c(N)c(C)c2)cc(C)c1N | inactive
19 | CCC12COCN1COC2 | inactive
20 | CC1C=[C-]C=C1.[C-]#[O+].[C-]#[O+].[C-]#[O+].[Mn] | inactive

Row | Structure (SMILES) | Potency
21 | CCCCN(CC)C(=O)SCCC | inactive
22 | CN(C)CCO | inactive
23 | CCN(CC)c1ccccc1 | inactive
24 | Cc1ccc([N+](=O)[O-])cc1C | inactive
25 | C#CC(C)(C)NC(=O)c1cc(Cl)cc(Cl)c1 | inactive
26 | c1cc2c3c(cccc3c1)CC2 | inactive
27 | C1CC2OC2CC1C1CO1 (stereo not given) | inactive
28 | CC(Br)C(=O)O (stereo not given) | inactive
29 | NCCc1ccc(O)cc1 | inactive
30 | CN(C)N=O | inactive
31 | Cc1cc(Cl)ccc1O | inactive
32 | O=S(=O)(c1ccc(O)cc1)c1ccc(O)cc1 | inactive
33 | CCc1cccc(C)c1N(C(=O)CCl)C(C)COC (stereo not given) | inactive
34 | c1ccc2c(c1)Oc1ccccc1O2 | inactive
35 | CN(C)[C@@H]1C(=O)C(C(N)=O)=C(O)[C@@]2(O)C(=O)C3=C(O)c4c(O)cccc4[C@@](C)(O)[C@H]3C[C@@H]12 | inactive
36 | BrCCBr | inactive
37 | CC(C)NC(=O)N1CC(=O)N(c2cc(Cl)cc(Cl)c2)C1=O | inactive
38 | CCN(CC)CCO | inactive
39 | c1ccc(-c2ccccc2)cc1 | inactive
40 | COP(N)(=O)SC (stereo not given) | inactive
